# Hit rate of the full screen: of about 39,000 compounds, about 3,300 (8.5%) were called active. Many of the other results were omitted from the sample, so actives are more common in it than they were.
# Tested on: HepG2
# Test: cytotoxicity call (relative viability < 0.9)
# Conditions: 10 µM
row,Compound,cytotoxicity call
1,COc1ccc(S(=O)(=O)N[C@H]2C=C[C@H](CC(=O)NCCc3ccncc3)O[C@@H]2CO)cc1,inactive
2,Cc1csc2sc(C(=O)Oc3ccc(Cl)cc3)c(C)c12,inactive
3,C[C@H](CO)N1C[C@H](C)[C@H](CN(C)Cc2ccncc2)Oc2ccc(NC(=O)Nc3cccc4ccccc34)cc2CC1=O,active
4,Cc1ccc(S(=O)(=O)N(C)C[C@@H]2Oc3ccc(NC(=O)CCCN(C)C)cc3C(=O)N([C@H](C)CO)C[C@@H]2C)cc1,inactive
5,O=C(O)c1ccc(O)cc1O,inactive
6,C[C@H]1O[C@@H](OC[C@H]2O[C@@H](Oc3c(-c4ccc(O)c(O)c4)oc4cc(O)cc(O)c4c3=O)[C@@H](O)[C@@H](O)[C@@H]2O)[C@@H](O)[C@@H](O)[C@@H]1O,inactive
7,C=CCC[C@@H](Cc1ccc(F)cc1)C(=O)O[C@H](CNC(=O)[C@@H](CC=C)CC(=O)N(CCO)Cc1ccccc1)c1ccccc1,inactive
8,C[C@@H]1CN([C@@H](C)CO)C(=O)c2cc(NC(=O)C3CCCCC3)ccc2O[C@H]1CN(C)Cc1ccc(-c2ccccc2)cc1,inactive
9,C[C@@H]1CCCCO[C@@H](CN(C)Cc2ccc3c(c2)OCO3)[C@@H](C)CN([C@@H](C)CO)C(=O)c2cc(NS(=O)(=O)c3cccs3)ccc2O1,inactive
10,C[C@H](CO)N1C[C@H](C)[C@@H](CN(C)CC2CC2)Oc2c(NS(=O)(=O)c3ccccc3)cccc2C1=O,inactive
11,Cc1nc(-c2cccc(F)c2)cs1,inactive
12,NCCn1cccn1,inactive
13,C[C@@H]1CN([C@H](C)CO)C(=O)c2cc(NS(C)(=O)=O)ccc2O[C@@H]1CN(C)S(=O)(=O)c1ccc(F)cc1,inactive
14,CCCC#Cc1ccc2c(c1)O[C@@H](CN(C)S(=O)(=O)c1cccc(F)c1)[C@@H](C)CN([C@@H](C)CO)S2(=O)=O,inactive
15,COc1ccc([C@@H]([C@H](Cc2ccccc2)OC(C)=O)N2C[C@@H](CC(=O)N(C)C)[C@@H]3[C@H]([C@@H]2Cc2ccccc2)N(C)O[C@H]3c2ccccc2)cc1,inactive
16,CC(C)=CCC[C@](C)(O[C@@H]1O[C@H](CO[C@@H]2OC[C@@H](O)[C@H](O)[C@H]2O)[C@@H](O)[C@H](O)[C@H]1O)[C@H]1CC[C@]2(C)[C@@H]1[C@H](O)C[C@@H]1[C@@]3(C)CC[C@H](O[C@@H]4O[C@H](CO)[C@@H](O)[C@H](O)[C@H]4O)C(C)(C)[C@@H]3CC[C@]12C,inactive
17,COc1ccc(COC[C@]23NC(=O)N(C(=O)c4ccccc4)[C@H](c4ccccc4O2)[C@H]3CO[Si](C)(C)C(C)(C)C)cc1,inactive
18,C[C@@H]1CCCCO[C@H](CN(C)C(=O)Nc2cccc3ccccc23)[C@H](C)CN([C@@H](C)CO)C(=O)c2cc(NC(=O)NC3CCCCC3)ccc2O1,active
19,C[C@@H]1CCCCO[C@H](CN(C)S(C)(=O)=O)[C@@H](C)CN([C@H](C)CO)C(=O)c2cc(NS(=O)(=O)c3cn(C)cn3)ccc2O1,inactive
20,Nc1no[n+]([O-])c1-c1ccccc1,inactive
21,C=CCOC(=O)[C@H]1[C@@H]2C(=O)O[C@@H](c3ccccc3)[C@@H](c3ccccc3)N2[C@@H](c2ccc(OCCOC(=O)[C@H]3C[C@H]4C(=O)N[C@@H](Cc5ccccc5)C(=O)N4[C@H]3c3ccc(O)cc3)cc2)[C@]12C(=O)Nc1ccccc12,inactive
22,C[C@H](CO)N1C[C@H](C)[C@H](CN(C)S(C)(=O)=O)Oc2c(NC(=O)Nc3ccccc3)cccc2C1=O,inactive
23,C[C@@H]1CN([C@@H](C)CO)C(=O)Cc2cc(NC(=O)Cn3cnnn3)ccc2O[C@@H]1CN(C)C(=O)Nc1ccc(F)cc1,inactive
24,C[C@H]1CN([C@@H](C)CO)C(=O)c2cc(NC(=O)Nc3ccccc3)ccc2O[C@@H]1CN(C)Cc1ccc(Cl)c(Cl)c1,inactive
25,CN(C)CC#Cc1ccc([C@@H]2[C@H]3CN(C(=O)c4cccnc4)CC(=O)N3[C@H]2CO)cc1,inactive

row,Compound,cytotoxicity call
1,COc1ccc([Si](C)(C)[C@H]2[C@H](CC(=O)N3CCC[C@H]3CO)O[C@@]3(C(=O)N(Cc4cccc(N5C(=O)c6cccc7cccc5c67)c4)c4ccccc43)[C@@H]2C)cc1,inactive
2,C[C@@H]1CCCCO[C@@H](CN(C)Cc2ccc(Cl)c(Cl)c2)[C@@H](C)CN([C@H](C)CO)C(=O)c2cc(NC(=O)CCC(F)(F)F)ccc2O1,inactive
3,COc1ccc(S(=O)(=O)Nc2ccc3c(c2)C(=O)N([C@@H](C)CO)C[C@@H](C)[C@@H](CN(C)Cc2ccc(C(=O)O)cc2)OCCCC[C@@H](C)O3)cc1,inactive
4,C[C@@H]1CN([C@H](C)CO)C(=O)c2cc(NS(=O)(=O)c3cn(C)cn3)ccc2O[C@@H](C)CCCCO[C@@H]1CN(C)S(=O)(=O)c1ccccc1,inactive
5,Cc1noc(C)c1S(=O)(=O)Nc1ccc2c(c1)C(=O)N([C@H](C)CO)C[C@@H](C)[C@H](CN(C)Cc1ccc(-c3ccccc3)cc1)O2,inactive
6,Cc1ccc(S(=O)(=O)Nc2ccc3c(c2)C(=O)N([C@H](C)CO)C[C@H](C)[C@@H](CN(C)C(=O)NC2CCCCC2)OCCCC[C@@H](C)O3)cc1,inactive
7,C[C@H](CO)N1C[C@H](C)[C@H](CN(C)C(=O)Nc2ccc(C(F)(F)F)cc2)Oc2ccc(NC(=O)Cc3ccccc3)cc2C1=O,active
8,C[C@H]1CCCCO[C@H](CN(C)CC2CC2)[C@@H](C)CN([C@@H](C)CO)C(=O)c2cc(NC(=O)Nc3ccccc3)ccc2O1,inactive
9,COC(=O)c1c(CC[C@@H](CO)NC(=O)N[C@H](Cn2cc(C3(O)CCCCC3)nn2)C(C)C)oc(C(C)=O)c1C(=O)OC,inactive
10,C[C@H]1CN([C@@H](C)CO)C(=O)Cc2cc(NC(=O)Nc3ccc(F)cc3)ccc2O[C@H]1CN(C)Cc1ccc(C(F)(F)F)cc1,active
11,O=c1nc[nH]c2ccccc12,inactive
12,N=C(N=C(N)N)NCCc1ccccc1,active
13,Cc1noc(C)c1S(=O)(=O)Nc1ccc2c(c1)C(=O)N([C@H](C)CO)C[C@H](C)[C@H](CN(C)C(=O)Nc1cccc3ccccc13)OCCCC[C@@H](C)O2,inactive
14,C[C@@H]1CCCCO[C@@H](CN(C)Cc2ccccc2)[C@@H](C)CN([C@@H](C)CO)C(=O)c2cc(NS(=O)(=O)c3ccccc3)ccc2O1,active
15,C[C@@H]1CN([C@@H](C)CO)C(=O)c2cc(NC(=O)CCC(F)(F)F)ccc2O[C@@H](C)CCCCO[C@H]1CN(C)Cc1ccc(C(F)(F)F)cc1,inactive
16,C[C@H](CO)N1C[C@H](C)[C@@H](CN(C)Cc2ccc3c(c2)OCO3)OCc2ccccc2-c2c(n(C)c3ccccc23)C1=O,inactive
17,O=C(CN1CCOCC1)N[C@H]1CC[C@@H](CCNC(=O)C2CCCCC2)O[C@@H]1CO,inactive
18,C[C@@H]1CN([C@H](C)CO)C(=O)c2cc(C#CC3CCCC3)cnc2O[C@H]1CN(C)S(=O)(=O)c1cccc(F)c1,inactive
19,Cc1cn(-c2cc(NC(=O)c3ccc(C)c(Nc4nccc(-c5cccnc5)n4)c3)cc(C(F)(F)F)c2)cn1,active
20,C[C@@H]1CCCCO[C@@H](CN(C)S(=O)(=O)c2ccc(Cl)cc2)[C@H](C)CN([C@H](C)CO)C(=O)c2cc(NS(=O)(=O)c3ccc(Cl)cc3)ccc2O1,active
21,Cc1ccc(OC(=O)N(C)C[C@@H]2OCc3ccccc3-c3ccccc3C(=O)N([C@@H](C)CO)C[C@H]2C)cc1,inactive
22,C[C@H](CO)N1C[C@H](C)[C@@H](CN(C)C(=O)NC2CCCCC2)Oc2ccc(NC(=O)Cn3cnnn3)cc2C1=O,inactive
23,CC=Cc1ccc2n(c1=O)C[C@@H]1[C@@H](CO)[C@H](C(=O)NCCc3cn(C)cn3)N(C(=O)CC)[C@H]21,inactive
24,C[C@H](CO)N1C[C@H](C)[C@H](CN(C)C(=O)Nc2ccc3c(c2)OCO3)OCCCC[C@H](C)Oc2ccc(NC(=O)Nc3cccc4ccccc34)cc2C1=O,inactive
25,C[C@@H]1CCCCO[C@@H](CN(C)CC2CCCCC2)[C@@H](C)CN([C@H](C)CO)C(=O)c2cc(NC(=O)Cc3ccccc3)ccc2O1,inactive

row,Compound,cytotoxicity call
1,C[C@H]1CN([C@@H](C)CO)C(=O)Cc2cc(NC(=O)Cn3cnnn3)ccc2O[C@H]1CN(C)C(=O)Nc1ccc2c(c1)OCO2,inactive
2,C[C@@H]1CCCCO[C@@H](CN(C)Cc2ccncc2)[C@@H](C)CN([C@@H](C)CO)C(=O)c2cc(NC(=O)Nc3ccc(C(F)(F)F)cc3)ccc2O1,inactive
3,C[C@H](CO)N1C[C@H](C)[C@H](CN(C)Cc2ccc(C(F)(F)F)cc2)Oc2ccc(NC(=O)Nc3ccc(C(F)(F)F)cc3)cc2CC1=O,active
4,C[C@H]1O[C@@H](n2cc(F)c(=O)[nH]c2=O)[C@H](O)[C@@H]1O,inactive
5,C[C@@H]1CCCCO[C@H](CN(C)C(=O)NC2CCCCC2)[C@@H](C)CN([C@H](C)CO)C(=O)c2cc(NC(=O)c3ccccc3)ccc2O1,inactive
6,O=C(NCCCN1CCOCC1)[C@H]1[C@H](CO)[C@H]2Cn3c(cccc3=O)[C@@H]1N2C(=O)C1CCCC1,inactive
7,C[C@@H]1CN([C@H](C)CO)C(=O)c2cc(NS(=O)(=O)c3ccc(F)cc3)ccc2O[C@@H](C)CCCCO[C@H]1CN(C)Cc1ccc2c(c1)OCO2,inactive
8,CC(C)[Si]1(C(C)C)OCc2cc(-c3ccc(-c4ccc(Cl)c(Cl)c4)o3)nc(-c3ccccc3)c21,inactive
9,Nc1ncnc2c1ncn2CCN1CCOCC1,inactive
10,CC(=O)N(O)CCC[C@H]1NC(=O)CNC(=O)CNC(=O)CNC(=O)[C@@H](CCCN(O)C(C)=O)NC(=O)[C@@H](CCCN(O)C(C)=O)NC1=O,inactive
11,COc1ccc(S(=O)(=O)N(C)C[C@H]2Oc3c(NC(=O)c4ccncc4)cccc3C(=O)N([C@H](C)CO)C[C@H]2C)cc1,inactive
12,COc1cccc(S(=O)(=O)N(C)C[C@H]2Oc3ncc(C#CCC(C)C)cc3C(=O)N([C@@H](C)CO)C[C@H]2C)c1,inactive
13,C[C@@H]1CCCCO[C@H](CN(C)S(=O)(=O)c2ccc(Cl)cc2)[C@H](C)CN([C@@H](C)CO)C(=O)c2cc(NC(=O)Nc3ccc4c(c3)OCO4)ccc2O1,active
14,CC(C)CN1C[C@H](C(=O)O)CC1=O,inactive
15,O=C(Nc1nn[nH]n1)C1CCCCC1,inactive
16,COc1ccc(S(=O)(=O)Nc2ccc3c(c2)CC(=O)N([C@@H](C)CO)C[C@H](C)[C@H](CN(C)S(=O)(=O)c2ccccc2)O3)cc1,inactive
17,C[C@@H]1CCCCO[C@H](CN(C)Cc2ccc3c(c2)OCO3)[C@H](C)CN([C@@H](C)CO)C(=O)c2cc(NC(=O)C3CCCCC3)ccc2O1,active
18,O=C(O)c1cc2ccc(O)c(=O)c-2c(O)c(O)c1,inactive
19,C[C@@H]1CN([C@H](C)CO)C(=O)c2cc(NC(=O)Nc3ccc(F)cc3)ccc2O[C@@H](C)CCCCO[C@H]1CN(C)Cc1ccccc1,active
20,Cn1cnc(S(=O)(=O)N2C[C@@H](O)COC[C@@H]3O[C@@H](CC(=O)NCc4cccc(F)c4)CC[C@H]32)c1,inactive
21,O=C(C[C@@H]1C=C[C@H](NC(=O)c2cnccn2)[C@@H](CO)O1)NCc1ccccc1F,inactive
22,C[C@@H]1CN([C@H](C)CO)S(=O)(=O)c2ccc(C#Cc3cccc(F)c3)cc2O[C@H]1CN(C)S(=O)(=O)c1ccccc1F,inactive
23,Cc1ccc(S(=O)(=O)Nc2ccc3c(c2)C(=O)N([C@@H](C)CO)C[C@@H](C)[C@H](CN(C)S(=O)(=O)c2ccc(C)cc2)OCCCC[C@@H](C)O3)cc1,active
24,COC(=O)N/N=C/c1ccc([N+](=O)[O-])o1,inactive

# Reference: the antibiotic and cytotoxicity screens of Wong et al. (2023)
